Whole data set: some 1,800 sequences, median “median log2 fold change of GCK-ALFA target abundance (FLAG IP / Myc IP barcode read proportion)” near 0.14, cut for the lowest 2% near -0.84. Only a selection was taken, and the lowest values are over-represented in it overall.
T1: TRAF2, Q12933
T1 chain: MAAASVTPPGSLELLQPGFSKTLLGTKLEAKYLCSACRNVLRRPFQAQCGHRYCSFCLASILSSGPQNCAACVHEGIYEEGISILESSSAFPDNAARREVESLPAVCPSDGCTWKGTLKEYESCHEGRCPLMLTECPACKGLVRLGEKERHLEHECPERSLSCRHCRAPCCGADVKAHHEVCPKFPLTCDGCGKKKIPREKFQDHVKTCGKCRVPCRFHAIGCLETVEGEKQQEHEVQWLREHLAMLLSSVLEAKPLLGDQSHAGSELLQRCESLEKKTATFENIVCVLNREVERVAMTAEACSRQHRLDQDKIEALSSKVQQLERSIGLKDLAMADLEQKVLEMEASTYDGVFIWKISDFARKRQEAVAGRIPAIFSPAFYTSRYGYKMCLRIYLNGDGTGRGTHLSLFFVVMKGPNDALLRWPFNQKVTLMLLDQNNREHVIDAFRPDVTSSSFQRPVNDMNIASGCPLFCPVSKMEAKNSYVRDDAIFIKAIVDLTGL

B1: traf2_out_11_155_677 (protein)
chain: EKKREINNALVDEMAAIDDATRAALDAIVDAAAAAHPEHAAALRAARDATRPYPGSSRGRALAALFRELGLEDYAAQVEALLAAAQKEKNAALKAHEAKL
B2: traf2_out_20_3_2096 (protein)
chain: EELKKELEKALEEAEKLIKEAIKLADEETAKKLKELLKKLKEAKELPLDDQLVELSEVRRELLELAEKAKKEGKEELAKILEEAADKINRAMNLAYKIIE
B3: traf2_out_17_178_1700 (protein)
chain: SKEEIRKKISELTDELIDHADRYGTALLARLRAEGVLSPEELAALDAALASGSNRTLLATAEELIPRSAASPETRALLAEWRAETREIAKKIAEAYEKYE
B4: traf2_out_18_167_1855 (protein)
chain: EEELKKKLEEATDELVKLSEVKRLARTALQLLETDPAAFPAAKAALIAALRAHGELAHLADRLEAAPPEEQPAVLEEIVEEAQRLANEKYKEIEELRKKL
B5: traf2_out_5_63_2338 (protein)
chain: SEREELTALAREADRAVRAILEALKAGKREEARKLVEEVAKDPELLRTAIGIARAELKYYSLQPEKKEEEKIAKELLKLLEEAAKRREEEERREREEALA
B6: traf2_out_17_178_1715 (protein)
chain: TKEAARAEISAATDEMIDLAEAAAARLLAIAEAEGSLSPEELAELRRARRLGSARTTRALMRRAIPRSPSAAEVQALLDDFEKRYAELSKKIAEALKKYE
B7: traf2_out_15_180_1332 (protein)
chain: MTEEELEKRIELVAEVADEADERVREELAAAGVTSPEHLALARSGVRAVITHVFAGWEEEAEEVEEIVAARLPEELRPLFRRLVEEARRRAEEALERLKK
B8: traf2_out_6_3_2529 (protein)
chain: SEEKLREDARTILENMGITTAEQLLRLVKAEVNAVKQLVSRPDVDRADLAGARSVLALTRAMVEVAAETLPSLTPEQAEEALALIDETEKLVEKREKELE
B9: traf2_out_6_3_2518 (protein)
chain: MEESIRRDAAKVLENMGITTAEQLLRLVKANVNAVKKLVSRKDVDRADLAGAESVLNLTRAMVEVAAETLPDLTEEQKAEMLALIEEARELVEKKRKELE
B10: traf2_out_6_3_2519 (protein)
chain: MEESLREDARTVLKNMGITTAEQLLRLVKAEVNAVKKLVSRKDVDRADLAGAESVLALTRAMVEVAAEELPDLTEEQKAEMLELIEEAEKLVEEKRKELE
B11: traf2_out_20_3_2058 (protein)
chain: SELDEEIEKKTKELEKKLAELAKLLPPEEAAELAKAWAEVKKAAKEGLEEFLIAVSKLRRLLLELSEEARARGDEKTAKLLEEAAEIAQEIAHLIYKKIE
B12: traf2_out_1_158_906 (protein)
chain: STAVNTLYAVATSIADVYAELAKERGLEKAAALLEKLKEDIKELYEKNKNASLEEFAKKVLELIEEKEKESESLPEEDKALVDIAFRQIKSGVEQVVKLA
B13: traf2_out_16_177_1453 (protein)
chain: ELDRLMDRLVILSELRRAALLAVEGRGDEYREHLARARELAEEAGDEEALALADRIEALIAENTPEAKEELKKLAEELQKEAQKLALEAEKLIKERAKEE
B14: traf2_out_11_169_827 (protein)
chain: EEAEKNRKINDKALELEDKAKKEFKEFVLKLAKEDGLDVEEIKKIFEENKNKSLSAQAAAVIEYFKSKGKEEAAKKVLEKYEELKEKINKEVTAFIKELE
B15: traf2_out_11_155_748 (protein)
chain: EERRKLLQEMNDKITELFDKAREEALKIAEEAAKKHPEHAEEIKKKIEETKGFSYRSFILSMIELFEELGLEEEAKKLKELLEKTQKEANKIVQETEKKL
B16: traf2_out_20_3_2118 (protein)
chain: EELEEELEKELEEALKLLKEAAKLADKKTAKKLEKLAKRLKESRKLSPSDRLVVVSEVRREVRRLRLEAEKKGDKKLAKVLDEAAEELNRAANLLMKIIE
B17: traf2_out_13_95_1130 (protein)
chain: SRETAEKIMEIADEMLDKVLEILKELLKKFEKAGVGVEEIKEAIYLAEHQSINEAIKLLEELAKKYPEFKEELNKAIEEIKKLRREAGKKVAEILKEEKE
B18: traf2_out_11_79_936 (protein)
chain: EEKRQELLKKLEEALKLLKELLEKMKAGTISEEERKEMLDEIERLLQRAAQLALELGLSDTLVEISEAKRHVRLAYSGDLEALEKAIKELEEAIKLVEEA
B19: traf2_out_17_162_1640 (protein)
chain: SPVEEFKERVEKELKELEKRVEELEEKSKKIDEYSKEELSDLIVEASEVKRRARELKQEVLAAKDLIPEEERARILKRLEEIIERAQRIAQKFYDKYLSL
B20: traf2_out_13_95_1160 (protein)
chain: SKELAKKIMEIADEMLDESEKILEELLKIAKEKGKLEKEVQEALDLARYRSINEAIHKLEELAKKYPEFKEEFEKAIKKLKELKREAGKKVAKLIKEEEE
B21: traf2_out_13_95_1105 (protein)
chain: SAETAEKIMEVADEMLEKSEKLLEELLKIAKEKGKLVEEVQEALDLARYRSINEAIHKLKELAKKYPEFKEEFEATIKELEELKREAGRKVAEILKEEKE
B22: traf2_out_13_95_1154 (protein)
chain: SKELAEKIMEIADKMLDKSKEILKELLEIAKKKGKLEEEVQEALYLAETRSINEAIHKLKELAKKYPEFKEELEKAIKELEELKREAGKEVAKLIKEEKE
B23: traf2_out_17_162_1603 (protein)
chain: SSLEKKKEELLKKKEELKEELKRLTEKLKNIEKLSKEELSDLLVEASEKKREALEALEKIEELKDELDPEEYEKLSTEFEELAEEFQRIANKFYKELEKK
B24: traf2_out_6_156_2407 (protein)
chain: MVEEIFEEAMKEIKELIKKLSEASEEKKISYISKIAGTFYRALQRLREAGASVEELEEFIKRMMEKIKEWLDEEGLPEDIKNLILSSLKAVGDVALEEAK
B25: traf2_out_17_162_1641 (protein)
chain: SAAEELRKRLLEELERLEKELKELEEKSKKIDEYTKEELSDLIVEASEARRRARELIEEVDRNRSLLDPEEYEELKKRLEEIAERLNRIAQKFYDKYLEL
B26: traf2_out_17_162_1479 (protein)
chain: MSIEEKVERLERELEELEEEARRLREELERLEEKSKEEITDLLVEVSEARRRALELAEEFEELAPEIGEEKARELADRAREIAEELQRIANEIYKELEKK
B27: traf2_out_17_60_1760 (protein)
chain: GPEERKKELAEEARRKIEEARRLVEEVRKKLEAGTLTADEAMDYLVELSEKRRELRRLAEELRAEGPEFEPLIEELERAIEEVERTMNEVGKELERLLAA
B28: traf2_out_6_3_2512 (protein)
chain: EEEEERKRNEEALEEAAEMSLETIKIAAETTLKELEKAVEDPNATETDFLAYKSSLNLLLEIMKKHAEKHPEEKEEAEKFIEEMKKKLEELEKEWKKKRA
B29: traf2_out_20_3_2213 (protein)
chain: DELVAAVREQLAKIRELLEQARPRLAPEDYARLNALLARAEEALETDPSDALVALSELRRALLELAERARAAGDEELAKLLEEAAEAANKAANLVMQLLE

Target: T1, TRAF2, Q12933
Test: median log2 fold change of GCK-ALFA target abundance (FLAG IP / Myc IP barcode read proportion) (log2 ratio); each designed protein is fused to an ALFA-tag nanobody in HEK293 cells to bring the named protein to FLAG-tagged glucokinase (GCK); Myc marks an untargeted standard; higher = target protein stabilised (more abundant)
Details: target protein: 3xFLAG-MCP-GCK-ALFA reporter; HEK293 landing pad (RPLP)
Method in brief: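 Sequencing of reverse-transcribed, amplified circular RNA barcodes from anti-FLAG and anti-Myc immunoprecipitates provided the readout for an ALFA-nanobody-fused binder library recombined into HEK293 landing-pad cells. Those cells were induced with 2 μg mL^−1 doxycycline, transfected with a plasmid expressing a FLAG-tagged target and a Myc-tagged standard, and lysed after 48 h. Target abundance is the per-binder median log2 ratio of FLAG to Myc barcode read proportions. Only barcodes at a proportion of ≥10^−7 in both replicates and binders with ≥3 barcodes per replicate were kept, with a 10^−6 pseudocount added before the two replicates were pooled.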

Binder | median log2 fold change
B1 | -0.00384
B2 | 0.177
B3 | 0.0128
B4 | 0.405
B5 | 0.165
B6 | -0.171
B7 | -0.0893
B8 | -0.16
B9 | -0.905
B10 | -0.45
B11 | 0.144
B12 | 0.0998
B13 | -0.267
B14 | -0.542
B15 | 0.302
B16 | 0.107
B17 | -0.433
B18 | 0.397
B19 | 0.0147
B20 | -1.21
B21 | -0.477
B22 | -0.148
B23 | 0.253
B24 | 0.175
B25 | 0.177
B26 | 0.0731
B27 | 0.112
B28 | 0.417
B29 | 0.129

Source: the supplement of paper PMC12632987
